Screening data: PubChem BioAssay, National Center for Advancing Translational Sciences (NCATS)
This is one part of a sample in which hits are shown more often than they occur.
Pf Dd2 inh = qHTS Primary assay for Inhibitors of Plasmodium falciparum Dd2 growth in vitro | P. falciparum Dd2 growth, SYBR Green, 72 h | Potency, µM (top dose mostly 28.9 µM), inactives show at the top dose activity, negative = inhibition, most hits filed as inhibitors | 4.3% of 120,000 active | AID 1347417, 2020; active = well fitted inhibition curve with a large enough effect;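 also: plate controls were DMSO vehicle for no effect and reference drug for full effect; nearly all actives have a fitted effect of over 65% in size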
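Infected erythrocytes (Dd2, 0.3% parasitemia, 2.5% hematocrit final) are added to compound in RPMI-1640/Albumax II medium, grown 72 h at 37C in low oxygen, then lysed with saponin/Triton-X containing SYBR Green and read by fluorescence.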
Starred values were filed as active, the others as inactive; i = inactive; [ ] = another dose, or the depositor's remark. Potency is read from the fitted curve at half-maximal effect.

SMILES	Pf Dd2 inh
COc1cc(Br)c(/C=C(\C#N)c2nc3ccccc3[nH]2)cc1OC	-12%
COc1cccc(C2C(C(=O)Nc3ccccc3)=C(C)Nc3nc(-c4ccccc4)nn32)c1 (stereo not drawn)	-28%
CCO[C@H]1C[C@@H](O)C12CCN(C(=O)c1cc(C(F)(F)F)[nH]n1)CC2	4%
COc1ccc(C)cc1-c1ccc(COc2ccc3c(cnn3CCC(=O)O)c2)cc1	i
COc1ccccc1NC(=O)C1=C(C)Nc2nc(SCC(=O)c3ccc(C)cc3)nn2C1c1ccc(F)cc1 (stereo not drawn)	22%
CN1CCc2[nH]nc(C(=O)N3CCC4(CC3)c3nc[nH]c3CCN4C)c2C1	-2%
CCC(=O)N(C1CCOCC1)C1CCN(S(=O)(=O)c2ccccc2)CC1	-16%
Cc1ccc(C2C=C(c3ccc(F)cc3)Nc3nc(CCCO)nn32)cc1 (stereo not drawn)	8.9µM*
COc1ccccc1CNc1nc2ccccc2c2nc(-c3cccc(C)c3)nn12	i
O=C(CC1C(=O)NCCN1CC(c1ccccc1)c1ccccc1)NCc1ccoc1 (stereo not drawn)	i
COc1ccc(CC(=O)N2[C@@H]3CC[C@H]2CC(NC(=O)c2ccncc2)C3)cc1Cl (stereo partly drawn)	-20%
Cc1ccccc1-c1cnc2[nH]cc(CC(=O)N3CCOCC3)c2c1	17%[44.1 µM]
COc1ccc(CCNC(=O)Cn2ccn3nc4c(c3c2=O)CCCCC4)cc1OC	49%
CCOc1ccc(C2=NC(c3cccs3)=Nc3ccc(CC)cc3N2)cc1OCC	8.9µM*
O=C(c1cc(F)ccc1F)N1CCCN(CCc2ccccc2)c2ccccc21	i
CN(C)[C@@H]1CN(C(=O)c2ccc(F)cc2)CC[C@]1(O)c1ccccc1	-11%[5.79 µM]
COc1ccc2[nH]c(C(=O)N[C@H]3COC[C@H]3Cc3cc(C)no3)c(C)c2c1	0%
O=C(Cc1cccc(F)c1)Nc1ccc2ncnc(N3CCCCC3)c2c1	-14%
Cc1ccc(-c2cc3c(=O)n(CCNC(=O)c4cccc(N(C)C)c4)ccn3n2)cc1C	-15%
O=C(CCC1CCCN(S(=O)(=O)c2ccc(F)cc2)C1)NCCN1CCOCC1 (stereo not drawn)	-19%
COc1cc2nc(NCc3ccccc3)n3nc(-c4ccccc4)nc3c2cc1OC	0.32µM*
CCc1noc(-c2cn(C3CCCN(C(=O)c4cc(C)cc(C)c4)C3)nn2)n1 (stereo not drawn)	i
CCOC(=O)N1CCN(C(=O)Cn2ncc3c4ccccc4n(Cc4ccc(F)cc4)c3c2=O)CC1	10µM*
COc1ccc(CN2C(=O)[C@@H]3C[C@@H](CN3C(C)C)Oc3ccccc32)cc1	26%[44.1 µM]
Cc1ccc(C)c(CN2C(=O)CSc3ccc(C(=O)NCc4ccccc4)cc32)c1	-14%
SMILES	Pf Dd2 inh
CCn1c(SCC(=O)c2ccc([N+](=O)[O-])cc2)nnc1-c1ccc(Cl)cc1	i
O=C(Cn1cccc1-c1nc(-c2ccc(F)cc2)no1)N1CCN(c2ccccc2F)CC1	i
COCCNC(=O)c1nc(-c2cccc(C(F)(F)F)c2)c2cnccn12	10µM*
COc1ccc(-c2nc(C)nc3c2CN(C(=O)c2ccc(C)cc2)CC3)cc1	-13%
COc1ccc2c(c1)CN(Cc1ccc(C(F)(F)F)cc1)CC[C@H]1COC(=O)N21	i
CN(C)Cc1nnc(C2CC(Nc3cncc(C(=O)N(C)C)n3)C2)n1C (stereo not drawn)	-4%
Cc1ccsc1C(=O)N1CCC2(CC1)CC(N(C(=O)c1ccccc1)C1CC1)CCO2 (stereo not drawn)	i
Cc1ccc(C(=O)N2C[C@@H](CO)[C@H](c3ccccn3)C2)c(C)c1	-2%
CCOC(=O)c1c(C)oc2nc(C)nc(N3CCN(c4ccccc4F)CC3)c12	3.2µM*
Brc1ccc(-c2ccc(CNCCSc3nnnn3-c3ccccc3)o2)cc1	-15%
COc1ccccc1OCCNC(=O)C1CC(=O)N(c2n[nH]c3cccc(F)c23)C1 (stereo not drawn)	1%
CCC(C)c1ccc(OCC(=O)Nc2ccc(-c3nc4ncccc4o3)cc2)cc1 (stereo not drawn)	10µM*
O=C(NCc1ccccc1)c1ccc(CN2C(=O)NC3(CCOCC3)C2=O)cc1	26%
CC(C)(C)C(=O)N1CC[C@@H](CC(=O)O)[C@@H](CC2=NCCc3cc(F)ccc32)C1	i
NC(=O)[C@@H]1CN(C(=O)c2ccccc2F)C[C@H]1COc1ccccc1	9%
Cc1cc(C)cc(NC(=O)c2ccc3c(c2)N(C)C2CCCCCN2C3=O)c1 (stereo not drawn)	i
COc1ccc(CN2CCC[C@H]2c2nc(-c3ccc(-n4ccnc4)nc3)no2)c(OC)c1OC	10µM*
FC(F)(F)c1ccc(-c2noc([C@@H]3Cc4nc[nH]c4CN3Cc3cc4ccccc4o3)n2)cc1	8.9µM*
CCC1CN(C(=O)N2CCC(C(=O)NCCN(CC)CC)CC2)c2cc(C)ccc2O1 (stereo not drawn)	i
Cc1cc(F)cc(CN2CCc3nc(C(=O)Nc4ccccc4)oc3CC2)c1	-25%[44.1 µM]
CC(C)NC(=O)N1CCC[C@@H](O)[C@H](NC(=O)c2ccc(OCCN3CCCC3)cc2)C1	-17%[44.1 µM]
CCOc1cccc(CN2CCC3(CC2)CC(CC(=O)N2CCCC2)CCO3)c1 (stereo not drawn)	166%
COc1ccc(CCNC(=O)CCCCn2c(=O)c3ccccc3n(CC(=O)Nc3ccccc3C)c2=O)cc1OC	-18%
Cc1ccc(S(=O)(=O)c2cn(C)c3cc(N4CCCCC4)c(F)cc3c2=O)cc1	-27%
COc1cccc([S+](=O)([O-])N2CCC3(C2)C(=NC2CCCCC2)NC(=O)N3c2cc(F)cc(F)c2)c1 (stereo not drawn)	-28%
SMILES	Pf Dd2 inh
COc1cncc(N2CC3(COCC(=O)N(Cc4cccc(OC(F)(F)F)c4)C3)C2)c1	i
CCOC(=O)c1c(C)oc2nc(C)nc(NCC3CCN(Cc4cccc(Cl)c4)CC3)c12	-18%
CCOc1cccc(-c2noc(-c3ncn4c3COC(c3ccc(F)cc3)C4)n2)c1 (stereo not drawn)	-23%
COCCCN1CC2(CCC1=O)CCN(c1ncnc3onc(C)c13)CC2	0%
CC(C)CCN1CCOc2cc(C(=O)Nc3ccccc3)ccc2C1	-14%[44.1 µM]
CN1CC(=O)N(C2CCC2)Cc2c1ncnc2N1CCCC1	13%[44.1 µM]
Cc1ccc(-c2noc([C@@H]3Cc4nc[nH]c4CN3Cc3ccccc3)n2)cc1	10µM*
O=C(c1cc(F)cc(F)c1)N1CC(c2nnc(-c3ccncc3)o2)C2(CCOCC2)C1 (stereo not drawn)	-4%
C#CCNC(=O)[C@H]1O[C@H](CCN2CCN(Cc3ccccc3)CC2)CC[C@@H]1O	i
O=C(NCc1ccc2c(c1)CCN2C(=O)c1ccc(F)cc1)c1ccco1	2.8µM*
COc1ccc(C(=O)N2CCC(Cc3nc(-c4ccc(F)cc4)no3)CC2)c(C)c1	i
CSc1nn(CC(=O)Nc2ccccc2F)c(N)c1S(=O)(=O)c1ccccc1	11%
COc1ccc([C@H]2C[C@@H](O)[C@@H](O)[C@@H]2NC(=O)c2c(-c3ccccc3)noc2C)cc1	-10%[44.1 µM]
CCN(CC)S(=O)(=O)c1ccc2oc(C(=O)Nc3ccc(Br)cc3F)c(C)c2c1	1%
CCN(CC)C(=O)c1sc2c(c1C)c(=O)n(Cc1ccccc1)c(=O)n2Cc1c(C)cc(C)cc1C	10µM*
CNc1cc(C)nc(N2C[C@H]3CN(C(=O)N(C)C)C[C@@]3(C(=O)O)C2)n1	-3%
Cc1ccc(C2=Nc3ccccc3N(CC(=O)NCc3ccc(Cl)cc3)C(=O)C2)cc1C	-14%
NC(=O)C1CCCN(Cc2ccc(-c3cnc4c(OCc5ccccc5)nccn34)cc2)C1 (stereo not drawn)	-10%
Cc1nc(CC(=O)Nc2nn(C)c3cccc(Oc4cccnc4)c23)cs1	-14%
